# Measurements reported in PubChem BioAssay (NCATS).
# Inconclusive results are not listed. Values without a mark were called inactive. Active and inactive are the calls of the source. Calls follow the shape of the dose curve; as a rule, active = well fitted activation curve with a large enough effect; inconclusive = small, poorly fitted or top-dose-only effect; inactive = flat fitted curve, though single readings scatter. Starred links: 1 amine or outer side, 2 acyl side, 3 side chain; linkers in the order of their positions; H or OH if unused. Positions of bridges follow the written chain, without caps; N, C: chain ends. Non-standard residues stand in square brackets, D forms with d. Residues, ends and D or L forms follow the SMILES beside them. ξ: configuration not given here. *: point of attachment. X3 = C[C@@H](Oc1ccc([C@H](N[*:1])C(=O)[*:2])cc1)[C@]1(/C=C\C(=O)[*:3])CO1; d(aIle) = CC[C@H](C)[C@@H](N)C(=O)O; X2 = CC(C)[C@@H](O)C(C)C(=O)*; ξNMeF = CNC(Cc1ccccc1)C(=O)O; ξT = CC(O)C(N)C(=O)O; ξS = NC(CO)C(=O)O
# Experiment: qHTS for Activators of p53 Stress Response Pathway screened against the NCATS CANVASS Library (AID 1347388); as to activation: 0% is about no effect
# Conditions: p53RE-bla HCT-116, beta-lactamase reporter, 16 h; series mostly up to 46.1 µM; activation: at the top concentration
# Excerpt: Natural products and their derivatives continue to be wellsprings of nascent therapeutic potential. However, many laboratories have limited resources for biological evaluation, leaving their previously isolated or synthesized compounds largely or completely untested. To address this issue, the Canvass library of natural products was assembled (https://tripod.nih.gov/canvass), in collaboration with academic and industry researchers, for quantitative high-throughput screening (qHTS) across a diverse set of cell-based and biochemical assays. The pure (>85% purity by liquid chromatography/mass spectrometry [LC/MS]) Canvass library of 346 natural products were submitted by 45 academic laboratories and companies around the world. We collected pure natural products to circumvent deconvolution and structure elucidation due to time and resource limitations. The library was formatted into 1536-well plates and evaluated in 50 qHTS (in an 11-pnt concentration series) bioassays with broad scope of disease-relevant mechanisms. The resulting data set from 50 different assays was then systematically analyzed to identify overall trends and specific natural products with interesting biological activities. Reported herein are the results of each individual qHTS and their corresponding assay protocol. This assay measures compound activation of the p53 signaling pathway in cells using a beta-lactamase reporter gene. The p53RE-bla HCT-116 cell line (Invitrogen) contains a stably integrated beta-lactamase reporter gene under control of the p53 response elements. The activation of the report gene under culture conditions can be detected by fluorescence intensity. National Center for Advancing Translational Sciences (NCATS), Rockville, MD National Institute of Health (NIH), Bethesda, Maryland
# p53-screen protocol: 1. In black-clear bottom 1536-well plate, 5 uL of p53RE-bla HCT-116 cell suspension was dispensed using a Multidrop Combi (Thermo Fisher Scientific) at a final concentration of 4000 cells / well. 2. The assay plates were incubated for 5 hours at 37C, 5% CO2. 3. […] of compounds (in DMSO; columns 5-48), vehicle control DMSO, and positive control were pin transferred into the assay plates using the Kalypsis pin tool (Wako USA) equipped with a 1536-well pin heads. This yields a final CANVASS compound concentration of 0.4 nM - […]. 4. The assay plates were incubated for 16 hours at 37C, 5% CO2. 5. After incubation, 1 uL of CCF4 dye was added per well using the BioRAPTR dispenser 6. The plates were incubated for 2 hours at room temperature. 7. The fluorescence readout was obtained using the EnVision microplate reader (PerkinElmer) equipped with a 405 nm excitation and 460 nm and 530 nm emission filters. The ratio of 460 nm / 530 nm readout was calculated and used for data analysis. 8. To access cellular viability and compound toxicity, 4 uL of CellTiter-Glo was added to the wells using the BioRAPTR dispenser. 9. The assay plates were further incubated for 30 minutes at room temperature. 10. Luminescence signal was obtained using the ViewLux plate reader (PerkinElmer) using the clear emission filter and 1x binning, 2 second exposure settings.
# Potency is read from the fitted curve at half-maximal effect.
Compound,Potency,activation
CO[C@H]([C@@H](C)[C@H]1O[C@]1(C)C[C@H](C)/C=C/C=C(\C)[C@H]1O[C@@H](CC(=O)O)CC[C@@H]1C)[C@@H](C)O,0.0148 µM (active),
CO[C@@]12c3c(C)cc(O)c4c(=O)occ(c34)C(=O)[C@@H]1[C@]13COC(=O)c4c(O)cc(C)c(c41)C(=O)[C@H]2[C@@H]3OC(C)=O,,1.59%
CCCC[C@@H](C)/C=C1/CN2CCC[C@H]2[C@@](C)(O)[C@@H]1O,,-1.74%
C/C=C1/CN2CC[C@]34C(=C(C(=O)OC)[C@H]1C[C@H]23)Nc1ccccc14,,1.13%
C[C@]12CCC3[C@@H](CC[C@@H]4C[C@@H](O)CC[C@]34CO)[C@@]1(O)CC[C@@H]2C1=CC(=O)OC1 (some centres not stated),,3.06%
C/C=C1/CN2CC[C@@]34c5ccccc5N(C)[C@@H]3[C@@H]2C[C@@H]1[C@H]4C(=O)OC,,-5.04%
CC[C@H](C)[C@H]1NC(=O)[C@@H](NC(=O)C(C)[C@H](O)C(C)C)[C@@H](C)OC(=O)C2COC(=O)CNC(=O)/C=C\[C@]3(CO3)[C@@H](C)Oc3ccc(cc3)[C@H](NC1=O)C(=O)N(C)C(Cc1ccccc1)C(=O)NC(C(C)O)C(=O)N2 (some centres not stated) (X2-T[d(aIle)][X3][ξNMeF][ξT][ξS]; ester 1-C; linker 3-6 via G),,1.96% [at 27.5 µM]
O[C@H]1C=C[C@@]23CCN(Cc4cc5c(cc42)OCO5)[C@@H]3C1,,1.11%
C=C[C@H]1CN2CCc3c([nH]c4cccc(OC)c34)[C@@H]2C[C@@H]1/C(=C\OC)C(=O)OC,,-3.89%
CO[C@@H](/C=C/CC/C=C/C(=O)O)[C@@H](O)[C@H](C)/C=C(\C)[C@H](O)[C@H](C)C(=O)CCCC1CC(=O)NC(=O)C1,,1.63%
CC[C@@H]1CN2CCC3(Nc4cccc(OC)c4C3=O)[C@@H]2C[C@@H]1/C(=C\OC)C(=O)OC (some centres not stated),,4.21%
C/C(=C\[C@H](C)C(=O)C[C@H](O)CC1CC(=O)NC(=O)C1)[C@@H]1OC(=O)/C=C/CC/C=C/C=C/[C@@H]1C,,-15.9%
CC[C@H]1CN2CCc3c([nH]c4cccc(OC)c34)[C@@H]2C[C@@H]1/C(=C\OC)C(=O)OC,,-6.05%
C[N+](C)(C)CCc1c[nH]c2ccccc12,,4.33%
CC[C@]12C=CCN3CC[C@]4(C(=C(C(=O)OC)C1)Nc1ccccc14)[C@@H]32,,-3.2%
C=CC(C)(C)[C@@]12C[C@H]3C(=O)N/C(=C\c4cnc[nH]4)C(=O)N3[C@@H]1Nc1ccccc12,,-1.57%
c1ccc2nc3c(cc2c1)[nH]c1ccccc13,,17.1%
C1=C2CCCN[C@H]2C2CC1[C@H]1CCCCN1C2 (some centres not stated),,3.07%
C=C[C@]12C=CCN3CC[C@@]4(c5ccccc5NC(=O)[C@@H]4C1)[C@@H]32,,9.79%
C[C@]12CC(O)C3[C@@H](CC[C@@H]4C[C@@H](O)CC[C@]34CO)[C@@]1(O)CC[C@@H]2C1=CC(=O)OC1 (some centres not stated),,8.89%
CCCCC1CC[C@H]2CCCC(CCC)N12 (some centres not stated),,-0.304%
CCCC[C@@H]1CC[C@H]2CCCC(CCCO)N12 (some centres not stated),,1.48%
CC(C)CC1C(=O)O[C@H](C(C)C)C(=O)N(C)C(CC(C)C)C(=O)O[C@@H](C(C)C)C(=O)N(C)C(CC(C)C)C(=O)O[C@H](C(C)C)C(=O)N(C)C(CC(C)C)C(=O)O[C@@H](C(C)C)C(=O)N1C (some centres not stated),,14.7%
C/C=C(\C)C(=O)O[C@@H]1[C@@H](O)[C@@H]2O[C@H]3[C@H](O[C@@H](CCCCC)CCCCCCC(=O)CCC(=O)OC[C@@H](O2)[C@H]1OC(=O)/C=C/c1ccccc1)O[C@H](C)[C@H](OC(C)=O)[C@@H]3O,,9.84%
CO[C@H]1[C@H](O[C@H]2CC[C@]3(C=O)[C@H]4CC[C@]5(C)[C@@H](C6=CC(=O)OC6)CC[C@]5(O)[C@@H]4CC[C@]3(O)C2)O[C@H](C)[C@H](O)[C@@H]1OC,,-7.62%
C=CC(C)(C)[C@@]12C[C@H]3C(=O)N/C(=C/c4cnc[nH]4)C(=O)N3[C@@H]1Nc1ccccc12,,0.178%
COC1C(O)C(C)OC(OC2C(Oc3cccc4c(O)c5c(=O)oc6ccc(C)c7c(=O)oc(c34)c5c67)OC(C)C(O)C2O)C1O (configuration not stated),10.5 µM (active),
